Settings in all cases: mRNA level, 48 h; actives raise or lower the signal
Read-out in test [1]: Alkaline Phosphatase, Placental (ALPP) gene, ALPP (gene 250)
As to the kind of experiment: LTEA_HepaRG_ALPP: Life Technologies and Expression Analysis (LTEA) Assay for Alkaline Phosphatase, Placental (ALPP) gene using HepaRG (AID 2283468). The method, boiled down: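 Using human liver HepaRG cells, chemicals are tested in duplicate over 48 h at half-log concentrations topping at 100 uM; phenobarbital 1 mM serves as induction control. ALPP mRNA change by qRT-PCR, bidirectional fit against vehicle.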

Read-out in test [2]: Bcl-2 (BAD) gene, BAD (gene 572)
As to the kind of experiment: LTEA_HepaRG_BAD: Life Technologies and Expression Analysis (LTEA) Assay for Bcl-2 (BAD) gene using HepaRG (AID 2283469). The method, boiled down:
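BAD transcript change, measured by qRT-PCR against three housekeeping genes and fitted in both directions relative to 0.5% DMSO, after 48 h chemical treatment of human HepaRG liver cells at concentrations up to 100 uM.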

Read-out in test [3]: Bcl-2 (BAX) gene, BAX (gene 581)
As to the kind of experiment: LTEA_HepaRG_BAX: Life Technologies and Expression Analysis (LTEA) Assay for Bcl-2 (BAX) gene using HepaRG (AID 2283470). The method, boiled down: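 Differentiated HepaRG cells exposed 48 h in serum-free induction medium, eight half-log concentrations from 100 uM, in duplicate, 0.5% DMSO vehicle. BAX mRNA by TaqMan qRT-PCR, normalised to ACTB, GAPDH and POLR2A.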

Read-out in test [4]: adenosine kinase (ADK) gene, ADK (gene 132)
As to the kind of experiment: LTEA_HepaRG_ADK: Life Technologies and Expression Analysis (LTEA) Assay for adenosine kinase (ADK) gene using HepaRG (AID 2283471). The method, boiled down: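 Read-out is ADK transcript level measured by qRT-PCR and normalised to three housekeeping genes. Cells are human HepaRG, dosed for 48 h at up to 100 uM in 0.5% DMSO. Gain or loss of signal is fitted against DMSO controls.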

Read-out in test [5]: Alpha-fetoprotein (AFP) gene, AFP (gene 174)
As to the kind of experiment: LTEA_HepaRG_AFP: Life Technologies and Expression Analysis (LTEA) Assay for Alpha-fetoprotein (AFP) gene using HepaRG (AID 2283472). The method, boiled down:
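Differentiated human HepaRG cells exposed 48 h in serum-free induction medium, 8-point half-log series from 100 uM in 0.5% DMSO, duplicate. AFP mRNA by qRT-PCR, normalized to ACTB, GAPDH, POLR2A; bidirectional fit vs DMSO.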

Read-out in test [6]: BCL2L11 (gene 10018)
As to the kind of experiment: LTEA_HepaRG_BCL2L11: Life Technologies and Expression Analysis (LTEA) Assay for Bcl-2 (BCL2L11) gene using HepaRG (AID 2283473). The method, boiled down: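 Human hepatic HepaRG cultures are treated 48 h with test chemicals (maximum 100 uM, 0.5% DMSO vehicle). Expression of BCL2L11 is measured by qRT-PCR against ACTB, GAPDH and POLR2A, with activity in either direction scored relative to vehicle.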

Read-out in test [7]: Apolipoprotein A-V (APOA5) gene, APOA5 (gene 116519)
As to the kind of experiment: LTEA_HepaRG_APOA5: Life Technologies and Expression Analysis (LTEA) Assay for Apolipoprotein A-V (APOA5) gene using HepaRG (AID 2283474). The method, boiled down:
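Concentration-response of APOA5 expression in HepaRG: eight half-log doses to 100 uM, 48 h, qRT-PCR normalized to ACTB/GAPDH/POLR2A, bidirectional fitting with 0.5% DMSO as baseline.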

Read-out in test [8]: Apoptosis regulator Bcl-2 (Homo sapiens) (UniProt P10415)
As to the kind of experiment: LTEA_HepaRG_BCL2: Life Technologies and Expression Analysis (LTEA) Assay for Bcl-2 gene using HepaRG (AID 2283475). The method, boiled down:
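Differentiated human HepaRG cells in serum-free induction medium exposed 48 h, in duplicate, to 8-point half-log series from 100 uM in 0.5% DMSO. BCL2 mRNA by qRT-PCR (TaqMan/Fluidigm), normalized to ACTB, GAPDH, POLR2A; bidirectional fit against DMSO.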

Read-out in test [9]: Caspase-3 (Homo sapiens) (UniProt P42574)
As to the kind of experiment: LTEA_HepaRG_CASP3: Life Technologies and Expression Analysis (LTEA) Assay for cysteine-aspartic acid protease (CASP3) using HepaRG (AID 2283477). The method, boiled down:
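Transcript-level assay: CASP3 mRNA in human HepaRG after 48 h treatment, eight half-log concentrations from 100 uM in 0.5% DMSO, quantified by qRT-PCR.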

Read-out in test [10]: Cytochrome P450 (CYP24A1), CYP24A1 (gene 1591)
As to the kind of experiment: LTEA_HepaRG_CYP24A1: Life Technologies and Expression Analysis (LTEA) Assay for Cytochrome P450 (CYP24A1) using HepaRG (AID 2283478). The method, boiled down: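 Gene expression of CYP24A1 by TaqMan qRT-PCR in HepaRG after 48 h treatment, highest concentration 100 uM; activity fitted in both directions relative to DMSO vehicle.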

Read-out in test [11]: Cytochrome P450 (CYP1A2), CYP1A2 (gene 1544)
As to the kind of experiment: LTEA_HepaRG_CYP1A2: Life Technologies and Expression Analysis (LTEA) Assay for Cytochrome P450 (CYP1A2) using HepaRG (AID 2283479). The method, boiled down: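 In duplicate wells, HepaRG cultures maintained in 0.5% DMSO were treated 48 h across an 8-point, half-log series topping at 100 uM; phenobarbital (1 mM) served as induction control. Expression was read by qRT-PCR.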

Read-out in test [12]: cysteine-aspartic acid protease (CASP8), CASP8 (gene 841)
As to the kind of experiment: LTEA_HepaRG_CASP8: Life Technologies and Expression Analysis (LTEA) Assay for cysteine-aspartic acid protease (CASP8) using HepaRG (AID 2283480). The method, boiled down:
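HepaRG, 48 h exposure, duplicate wells; 8 conc, half-log from 100 uM, 0.5% DMSO. Serum-free induction medium. CASP8 mRNA by TaqMan qRT-PCR, norm. ACTB/GAPDH/POLR2A; gain/loss fitted vs DMSO.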

Read-out in test [13]: Cytochrome P450 (CYP2B6), CYP2B6 (gene 1555)
As to the kind of experiment: LTEA_HepaRG_CYP2B6: Life Technologies and Expression Analysis (LTEA) Assay for Cytochrome P450 (CYP2B6) using HepaRG (AID 2283481). The method, boiled down:
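Human HepaRG, 48 h dosing, 0.5% DMSO vehicle, top dose 100 uM. CYP2B6 transcript by qRT-PCR, housekeeping-normalized, bidirectional curve fit.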

Read-out in test [14]: Cytochrome P450 2C19 (Homo sapiens) (UniProt P33261)
As to the kind of experiment: LTEA_HepaRG_CYP2C19: Life Technologies and Expression Analysis (LTEA) Assay for CYP2C19 using HepaRG (AID 2283482). The method, boiled down: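 Endpoint: CYP2C19 mRNA change, bidirectional fit vs 0.5% DMSO. Cells: HepaRG, 48 h exposure, eight-point series topping at 100 uM. Quantitation: qRT-PCR normalized to ACTB, GAPDH, POLR2A.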

Read-out in test [15]: CYP2C8 (gene 1558)
As to the kind of experiment: LTEA_HepaRG_CYP2C8: Life Technologies and Expression Analysis (LTEA) Assay for CYP2C8 using HepaRG (AID 2283483). The method, boiled down: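 CYP2C8 mRNA induction or loss, by qRT-PCR normalized to ACTB/GAPDH/POLR2A, is read in HepaRG cells after 48 h treatment. Concentrations run from 100 uM down in half-log dilutions, with 0.5% DMSO as vehicle and baseline.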

Read-out in test [16]: CYP2C9 (gene 1559)
As to the kind of experiment: LTEA_HepaRG_CYP2C9: Life Technologies and Expression Analysis (LTEA) Assay for CYP2C9 using HepaRG (AID 2283484). The method, boiled down:
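Cells plated 48 h, switched to serum-free induction medium, then treated in duplicate for 48 h at eight concentrations (max 100 uM, 0.5% DMSO). RNA then analysed by qRT-PCR for CYP2C9; curves fitted in both directions relative to DMSO.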

Read-out in test [17]: CYP2E1 (gene 1571)
As to the kind of experiment: LTEA_HepaRG_CYP2E1: Life Technologies and Expression Analysis (LTEA) Assay for CYP2E1 using HepaRG (AID 2283485). The method, boiled down: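 HepaRG cells, plated 48 h, then exposed 48 h in serum-free induction medium to eight half-log concentrations from 100 uM in 0.5% DMSO, duplicate. CYP2E1 mRNA by qRT-PCR, normalized to ACTB/GAPDH/POLR2A; bidirectional fit versus DMSO.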

Read-out in test [18]: CYP4A11 (gene 1579)
As to the kind of experiment: LTEA_HepaRG_CYP4A11: Life Technologies and Expression Analysis (LTEA) Assay for CYP4A11 using HepaRG (AID 2283486). The method, boiled down: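 Human hepatic HepaRG cultures receive duplicate 48 h exposures across a concentration-response series topping at 100 uM. Expression changes in CYP4A11 are measured by qRT-PCR relative to DMSO controls.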

Read-out in test [19]: Cytochrome P450 3A4 (Homo sapiens) (UniProt P08684)
As to the kind of experiment: LTEA_HepaRG_CYP3A4: Life Technologies and Expression Analysis (LTEA) Assay for CYP3A4 using HepaRG (AID 2283487). The method, boiled down: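 HepaRG, 48 h exposure, 8-pt CRC from 100 uM (half-log), 0.5% DMSO, duplicates; serum-free induction medium. Readout: CYP3A4 mRNA, qRT-PCR, ACTB/GAPDH/POLR2A normalization. Bidirectional fit vs DMSO.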

Activity calls are given as the source filed them. The calls were made as follows: active = hit-call score of the fitted dose curve at least 0.9, where 1 is the maximum; inactive = score below 0.9.

Chain of Cytochrome P450 3A4 (Homo sapiens) (P08684 whole entry, looked up): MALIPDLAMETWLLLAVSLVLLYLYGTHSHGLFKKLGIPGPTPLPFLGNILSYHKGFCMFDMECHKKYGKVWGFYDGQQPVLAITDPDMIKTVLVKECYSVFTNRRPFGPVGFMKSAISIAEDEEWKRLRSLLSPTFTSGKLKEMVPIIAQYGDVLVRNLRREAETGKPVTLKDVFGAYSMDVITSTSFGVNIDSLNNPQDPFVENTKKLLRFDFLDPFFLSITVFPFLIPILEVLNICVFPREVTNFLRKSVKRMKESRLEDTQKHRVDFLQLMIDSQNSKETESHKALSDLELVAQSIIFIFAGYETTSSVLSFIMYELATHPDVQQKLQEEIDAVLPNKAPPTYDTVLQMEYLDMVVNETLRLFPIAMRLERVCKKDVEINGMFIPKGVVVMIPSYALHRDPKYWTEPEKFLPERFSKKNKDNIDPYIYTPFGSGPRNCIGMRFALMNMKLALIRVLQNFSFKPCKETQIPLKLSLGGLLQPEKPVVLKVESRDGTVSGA
Chain of Apoptosis regulator Bcl-2 (Homo sapiens) (P10415 whole entry, looked up): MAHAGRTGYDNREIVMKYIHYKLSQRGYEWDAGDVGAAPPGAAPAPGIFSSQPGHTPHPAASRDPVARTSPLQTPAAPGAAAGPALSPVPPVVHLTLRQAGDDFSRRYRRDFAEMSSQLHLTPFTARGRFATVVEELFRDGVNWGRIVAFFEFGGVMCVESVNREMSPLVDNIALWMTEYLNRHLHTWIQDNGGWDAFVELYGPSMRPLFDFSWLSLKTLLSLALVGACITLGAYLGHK
Chain of Cytochrome P450 2C19 (Homo sapiens) (P33261 whole entry, looked up): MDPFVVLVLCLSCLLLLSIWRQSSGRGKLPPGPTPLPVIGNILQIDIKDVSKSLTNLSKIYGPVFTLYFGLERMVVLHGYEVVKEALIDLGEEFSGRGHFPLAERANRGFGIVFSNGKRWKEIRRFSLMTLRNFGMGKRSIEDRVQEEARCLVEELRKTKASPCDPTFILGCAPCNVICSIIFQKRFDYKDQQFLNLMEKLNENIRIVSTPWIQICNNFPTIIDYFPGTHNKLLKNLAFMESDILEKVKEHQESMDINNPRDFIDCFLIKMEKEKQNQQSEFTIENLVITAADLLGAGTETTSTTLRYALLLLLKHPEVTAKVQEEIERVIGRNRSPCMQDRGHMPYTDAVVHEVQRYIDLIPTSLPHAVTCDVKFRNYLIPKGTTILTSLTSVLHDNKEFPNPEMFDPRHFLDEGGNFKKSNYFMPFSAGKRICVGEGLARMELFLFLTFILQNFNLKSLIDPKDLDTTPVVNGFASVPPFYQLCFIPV
Chain of Caspase-3 (Homo sapiens) (P42574 whole entry, looked up): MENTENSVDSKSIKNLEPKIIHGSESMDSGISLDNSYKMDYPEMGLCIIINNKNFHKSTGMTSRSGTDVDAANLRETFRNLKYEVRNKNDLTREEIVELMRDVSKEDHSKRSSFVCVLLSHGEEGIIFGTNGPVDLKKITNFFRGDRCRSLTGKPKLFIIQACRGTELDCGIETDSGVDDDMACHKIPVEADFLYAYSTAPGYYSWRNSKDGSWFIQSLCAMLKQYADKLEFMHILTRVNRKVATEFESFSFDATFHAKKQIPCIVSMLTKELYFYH

For orientation: AC50 means the concentration giving half of the maximal activity seen. On to `CC(c1ccc(O)cc1)(c1ccc(O)cc1)c1ccc(O)cc1`, for which the AC50 in test [1] is 0.895 µM (active); in test [4], 75.7 µM (active); in [6] it was 82.2 µM (active); in test [9], 87.5 µM (active); in test [11], 21.8 µM (active); in [13], 31.3 µM (active). Further, the AC50 in test [14] was 29 µM (active); in [16], 50 µM (active); in test [17], 80.5 µM (active); in test [19] it was 23.6 µM (active). Further, the molecule was called inactive in [2], in [3], in test [5], in test [7], in test [8] and in test [10]. Further, the molecule was classed as inactive in test [12], in test [15] and in [18].
As to `C=CC(=O)NCNC(=O)C=C`, the molecule was called inactive in test [1], in [2], in [3], in test [4], in [5] and in [6]. Besides, the call in test [7], in [8], in test [9], in [10], in [11] and in test [12] was inactive. Further, the call in test [13], in test [14], in [15], in [16], in test [18] and in [19] was inactive. In test [17], the AC50 is 50 µM (active).
As for `CCSC(=O)N(CC)C1CCCCC1`, the outcome in test [1], in test [2], in [3], in test [4], in test [5] and in test [6] was inactive. In addition, the call in [7], in test [8], in test [9], in test [10], in [11] and in test [12] was inactive. In addition, the call in test [14], in test [16], in test [17], in [18] and in [19] was inactive. Also, the AC50 in [13] is 32.9 µM (active).
`Clc1ccc(Cl)cc1`: the outcome in test [1], in [2], in test [3], in test [4], in test [5] and in test [6] was inactive. Further, the call in [7], in [8], in test [9], in test [10], in test [11] and in [12] was inactive. Moreover, the call in test [13], in test [14], in test [15], in [16], in test [17] and in [18] was inactive. Besides, the molecule was called inactive in test [19].
As to `CCNc1nc(NC(C)C)nc(SC)n1`, the half-maximal activity concentration (AC50) is 17.9 µM (active) in test [1]; 50 µM (active) in test [5]; 1.11 µM (active) in test [13]; 2.45 µM (active) in [14]; 29.1 µM (active) in test [17]; 50 µM (active) in test [18]. The AC50 in [19] is 2.44 µM (active). The molecule was classed as inactive in test [2], in [3], in test [4], in test [6], in [7] and in test [8]. For the same molecule, the molecule was classed as inactive in test [9], in [10], in test [11], in test [12], in [15] and in test [16].
On to `C1CC2OC2CC1C1CO1` (stereo not drawn), for which the call in test [1], in [2], in test [3], in [4], in test [5] and in test [6] was inactive. The call in test [7], in test [8], in test [9], in test [10], in [11] and in [12] was inactive. Besides, the outcome in test [14], in test [15], in test [16], in [17], in [18] and in test [19] was inactive. Besides, the AC50 in [13] was 7.5 µM (active).

The values above are taken from PubChem BioAssay (EPA / NIEHS).
